Rows were chosen to be rich in hits. Some 6.3% of all compounds tested hit in one or more screens of this group.
tim10-1 inh: growth inhibitors of tim10-1 mutant yeast, primary screen, luminescence, uHTS. S. cerevisiae tim10-1 ts strain growth, BacTiter-Glo, 24 h. inhibition, % at 20 µM. 2.2% of 330,000 active. AID 463190, 2010;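 active = inhibition of at least 40%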;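 also: mutant grown at 25 °C; 0% = DMSO wells with yeast and 100% = wells holding no yeast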
tim23-1 inh: growth inhibitors of tim23-1 mutant yeast, primary screen, luminescence, uHTS | S. cerevisiae tim23-1 growth, BacTiter-Glo luminescence, 24 h | inhibition, % at 20 µM | 1.3% of 330,000 active;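 active = growth inhibition of the mutant yeast at or above 50%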;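 also: temperature-sensitive mutant grown at 25 °C; plate controls were DMSO-treated mutant yeast for no effect and medium wells lacking yeast for full effect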
TIM10 inh: growth inhibitors of isogenic TIM10 control yeast, primary screen, counter-screen for tim10-1 yeast inhibitor project, luminescence, uHTS. S. cerevisiae TIM10 strain growth, BacTiter-Glo luminescence, 24 h. inhibition, % at 10 µM. 1.4% of 330,000 active;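 active = inhibition of 40% or more at the single tested concentration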;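 also: wild-type TIM10 isogenic control strain grown at permissive 25 °C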
Mdm2-MdmX inh: inhibitors of human Mdm2-MdmX association, primary screen, cell-based, luminescence, split luciferase, SaOS-2, uHTS; Protein Mdm4 (Homo sapiens) + E3 ubiquitin-protein ligase Mdm2 (Homo sapiens), …; SaOS-2 split-luciferase Mdm2/MdmX complementation; inhibition, % at 8 µM; 3% of 330,000 active; AID 485346, 2010;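 active = inhibition of at least 50% at 8 µM in the primary screen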
MPTP inh: mitochondrial permeability transition pore inhibitors, primary screen, biochemical, isolated mouse mitochondria, absorbance; Ca2+ swelling absorbance, 30 min; inhibition, % at 10 µM; 1.4% of 360,000 active; AID 602449, 2012;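 active = inhibition of 50% or more, scaled per plate between neutral and stimulator controls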;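 also: 0% = DMSO wells given calcium and 100% = 1 mM EGTA wells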
Mdm2 MdmX conf: Mdm2-MdmX complex disruptors, retested hits, confirmation, luminescence, single concentration; shares compounds with Mdm2-MdmX inh; Mdm2-MdmX binding, luminescent assay; inhibition, % at 8 µM; 55% of 10,000 active; AID 489028, 2010; in the data active = inhibition above about 40%
Full FLuc ctr: full-length luciferase signal inhibition, confirmation, counter-screen for Mdm2/MdmX interaction inhibitor project, cell-based, single concentration, SaOS-2; 77% of 6,200 active; AID 504607, 2011; shares compounds with Mdm2-MdmX inh; SaOS-2 full-length luciferase counterscreen, luminescence; inhibition, % at 8 µM;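 active = mean inhibition at 8 µM reaching about 37%, which flags the compound as non-specific, limit read from the data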;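 also: p53-null SaOS-2 cells with luciferase driven by a doxycycline-inducible promoter; compound on cells about two nights before reading with doxycycline added after day one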
* hit, by the source's call; . = no result given.

SMILES	tim10-1 inh	tim23-1 inh	TIM10 inh	Mdm2-MdmX inh	MPTP inh	Mdm2 MdmX conf	others
CC(=O)c1c(C)[nH]c(C(=O)OCC(=O)NCc2ccccc2)c1C	.	.	.	.	2	.
Cc1c(/C=N/NC(=O)c2cccs2)c2ccccc2n1Cc1ccccc1Cl	-9	-7	-2	72*	2	65*	Full FLuc ctr=90*
CC(=O)Nc1scc(C)c1-c1nc2ccccc2s1	21	7	16	41	6	.
COc1cc(-c2nnc(COc3ccc4cc(Br)ccc4c3)o2)cc(OC)c1OC	24	19	13	60*	6	8
Cc1cc(C)cc(OCC(=O)Nc2nc(-c3cccnc3)cs2)c1	10	5	-8	78*	1	31
NCC(O)COCCC12CC3CC(CC(C3)C1)C2 (centres undefined)	35	23	-6	13	9	.
CCN1CCN(CCNC(=O)c2ccc(/C=C3/Sc4ccccc4N(Cc4ccccc4C)C3=O)cc2)CC1	.	.	.	.	-5	.
Cc1ccc(CNCCCn2cnc(C(=O)Nc3ccc(C)c(C)c3)n2)o1	.	.	.	.	2	.
CN(C)CCNc1ncnc2c1sc1nc(N3CCCC3)c3c(c12)CC(C)(C)OC3	2	3	19	34	1	.
CSc1nc(SCC(=O)NCc2ccco2)c2c3c(sc2n1)COC(C)(C)C3	27	24	-1	51*	-2	41*	Full FLuc ctr=68*
COc1ccc(Cl)cc1NC(=O)CN(C)C1CCCCC1	14	6	24	13	38	.
CC(C)(C)c1ccc(C(=O)N2CCC2(C)C(=O)Nc2cccc3ncccc23)cc1 (centres undefined)	.	.	.	.	-1	.
O=C1/C(=C/c2ccccc2O)SC(=S)N1Cc1cccnc1	23	1	10	73*	27	5
CCOC(=O)C(=Cc1ccc(OCc2ccc([N+](=O)[O-])cc2)c(OC)c1)C(=O)OCC	14	14	31	99*	-2	34
O=[N+]([O-])c1ccc(O)c(Nc2ncnc3ccccc23)c1	-9	-1	-9	60*	6	17
COC(=O)c1cc(C)nc2c1C(=O)C(=O)C=C2N1CCOCC1	-8	-5	3	65*	5	26
Fc1ccc(-c2csc3ncnc(N4CCc5ccccc5C4)c23)cc1	13	29	11	51*	4	27
COCCNC(=O)/C(C#N)=C/c1cccc(NC(=O)c2ccccc2Cl)c1	38	31	27	-24	0	.
COc1ccccc1CNCC(O)Cn1c2ccccc2c2ccccc21 (centres undefined)	-2	-71	32	90*	-4	67*	Full FLuc ctr=50*
O=C(c1ccccc1Cl)N1N=C(c2ccc(Br)cc2)CC1c1nc2ccccc2[nH]1 (centres undefined)	25	13	17	71*	2	50*	Full FLuc ctr=90*
CCCCOc1ccc(/C=C/C(=O)Nc2ccc([N+](=O)[O-])cc2C)cc1	30	3	24	2	5	.
CC(C)c1ccc(CC(=O)N2CCC2(C)C(=O)NS(=O)(=O)c2cccc(OC(F)F)c2)cc1 (centres undefined)	.	.	.	.	0	.
COc1ccc2c(c1)CCC(=O)[C@H](O)C[C@H](c1ccccc1)OC2=O	.	.	.	.	1	.
CC1Cc2ccccc2N1C(=O)COC(=O)c1ccco1 (centres undefined)	.	.	.	.	1	.
COc1cc(C(CCN2CCCCC2)c2c(OC)cc(OC)c3c(-c4ccccc4)cc(=O)oc23)cc(OC)c1OC (centres undefined)	2	5	-4	65*	2	24
SMILES	tim10-1 inh	tim23-1 inh	TIM10 inh	Mdm2-MdmX inh	MPTP inh	Mdm2 MdmX conf	others
CCC(=O)NC(c1ccco1)c1cc(Br)c2cccnc2c1O (centres undefined)	.	.	.	.	-3	.
COC(=O)C(=Cc1ccc(OCc2ccc([N+](=O)[O-])cc2)c(OC)c1)C(=O)OC	21	6	24	92*	-3	8
CCOCCCn1c(SCC(=O)Nc2cc(C(C)(C)C)nn2-c2ccccc2)nc2ccccc2c1=O	29	34	23	54*	-1	8
O=C(Nc1ccc(N2CCOCC2)cc1)Nc1ccc2nc(-c3ccco3)c(-c3ccco3)nc2c1	14	11	2	61*	7	41*	Full FLuc ctr=61*
Cc1ccc(CN2CC(N3CCN(CC4CC4)CC3)CS2(=O)=O)cc1 (centres undefined)	.	.	.	.	0	.
COCCN(C(=O)c1ccc(C)c(S(=O)(=O)N2CCOCC2)c1)c1c(N)n(CC(C)C)c(=O)[nH]c1=O	.	.	.	.	0	.
CCOC(=O)c1ccc(NC(=S)N2CCCC(C)C2)cc1 (centres undefined)	25	5	27	11	0	.
COc1ccc(CN2C(=O)C(CC(=O)NC3CC3)CC(C(=O)N3CCOCC3)=C2C)cc1 (centres undefined)	.	.	.	.	-1	.
CCCCc1ccc(S(=O)(=O)NC(=O)C2(C)CCN2C(=O)c2cccc(F)c2)cc1 (centres undefined)	.	.	.	.	0	.
COc1ccc(N2CCN(C(=O)Cn3cnc4c(cnn4-c4ccccc4)c3=O)CC2)cc1	4	-24	10	19	-1	.
COc1ccc(CCNC(=O)/C=C/c2ccc3ccccc3n2)cc1OC	19	30	23	58*	0	69*	Full FLuc ctr=54*
O=C(Nc1ccc([N+](=O)[O-])cc1)c1nc[nH]c1C(=O)NC1CCCCC1	12	13	4	67*	4	19
O=c1c(-c2ccccc2)nc2ccccc2n1C(c1ccccc1)c1nc2ccccc2[nH]1 (centres undefined)	.	.	.	.	2	.
O=S1(=O)CC(N2CCCCC2)CN1Cc1ccc(F)cc1 (centres undefined)	.	.	.	.	-1	.
O=c1c2ccccc2c(C=Nc2cccc(O)c2)c(O)n1-c1ccc2c(c1)OCO2	-15	-19	-25	82*	-2	36
O=C(O)C(=Cc1cccc([N+](=O)[O-])c1)c1ccccc1	.	.	.	.	2	.
CN1CCN(Cc2nc3ccccc3c(=O)n2Cc2nc(-c3ccc([N+](=O)[O-])cc3)cs2)CC1	18	-3	25	95*	-3	31
O=C1c2cc(F)ccc2-n2c1nc1ccccc1c2=O	-11	30	9	63*	1	34	Full FLuc ctr=23
Cc1cc(/C=C(\C#N)C(=O)NCCc2c[nH]c3ccccc23)c(C)n1C	30	13	22	-26	0	.
